Screening results as filed in PubChem BioAssay.
IL1B secr inh: qHTS for Inhibitors of Inflammasome Signaling: IL-1-beta AlphaLISA Primary Screen; THP-1 LPS/ATP IL-1B secretion, AlphaLISA, 16 h; stronger effect = lower value; activity change, % at 57.5 µM; actives 4.7% (n = 360,000); AID 743279, 2014; in the data active = activity change below about -50%; inconclusive = mostly about -30% to -49%
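Secreted IL-1B measured by AlphaLISA bead assay after 16 h compound exposure of THP-1 cells; compounds (final up to 57.5 uM) added 1 h before LPS (250 ng/mL) and ATP (1.25 mM) stimulation; lower signal means less secretion.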
Six1-Eya2 inh: qHTS Assay for Inhibitors of the Six1/Eya2 Interaction | AlphaScreen GST-Six1/His-Eya2 binding, biochemical; stronger effect = lower value | actives 0.56% (n = 360,000) | activity change, % (concentration not given with the values) | Homeobox protein SIX1 (Homo sapiens) + Protein phosphatase EYA2 (Homo sapiens), …; in the data active = activity change below about -65%; inconclusive = mostly about -30% to -63%
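AlphaScreen luminescence read after one hour at 37 °C in darkness. Pin-transferred compounds met GST-Six1 and His-Eya2 protein (5X stock 250 nM/500 nM) plus glutathione donor and Ni-chelate acceptor beads (5X, 50 ug/mL).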
CtBP-E1A inh: qHTS Assay for Inhibitors of the CtBP/E1A Interaction; CtBP / adenovirus E1A interaction (AlphaScreen); activity change, % (test concentration not listed); AID 651724, 2012; actives 0.49% (n = 340,000); AlphaScreen GST-E1A/His-CtBP binding, 1536-well; stronger effect = lower value; in the data active = activity change below about -65%; inconclusive = mostly about -30% to -63%
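In 5 uL wells, 23 nL compound meets equimolar GST-E1A and His-CtBP (5X stock 125 nM each) for 2 h, 37 °C. Beads (5X, 50 ug/mL) then 1 h, 37 °C, dark.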
DT40 TDP1 no CPT: qHTS for Inhibitors of human tyrosyl-DNA phosphodiesterase 1 (TDP1): qHTS in cells in absence of CPT; DT40 Tdp1-/- hTDP1 cells, no CPT, ATP luminescence, 48 h; Potency, µM (series often up to 46.2 µM), inactives show at the top dose activity change, negative = growth inhibition, most hits filed as inhibitors; actives 15% (n = 420,000); AID 686978, 2013; note: potency is the fitted concentration of half-maximal effect; nearly all actives have a fitted effect of over 55% in size
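Readout: luminescence from CellTiter-Glo after 30 min in the dark at RT. Cells: DT40 Tdp1-/- with stable hTDP1, 400/well. Exposure: compounds alone, ≥48 hr, 37 °C.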
TDP1 inh: qHTS Assay for Inhibitors of Tyrosyl-DNA Phosphodiesterase (TDP1); Tyrosyl-DNA phosphodiesterase 1 (Homo sapiens), Q9NUW8; Potency, µM (highest dose often 130 µM), for inactives: at the highest dose activity change, negative = inhibition, hits mostly inhibitors; AID 485290, 2010; actives 0.28% (n = 350,000); recombinant TDP1, AlphaScreen DNA substrate cleavage; note: potency is the fitted concentration of half-maximal effect; nearly all actives have a fitted effect of over 40% in size
Target sequence (Q9NUW8 whole entry, looked up): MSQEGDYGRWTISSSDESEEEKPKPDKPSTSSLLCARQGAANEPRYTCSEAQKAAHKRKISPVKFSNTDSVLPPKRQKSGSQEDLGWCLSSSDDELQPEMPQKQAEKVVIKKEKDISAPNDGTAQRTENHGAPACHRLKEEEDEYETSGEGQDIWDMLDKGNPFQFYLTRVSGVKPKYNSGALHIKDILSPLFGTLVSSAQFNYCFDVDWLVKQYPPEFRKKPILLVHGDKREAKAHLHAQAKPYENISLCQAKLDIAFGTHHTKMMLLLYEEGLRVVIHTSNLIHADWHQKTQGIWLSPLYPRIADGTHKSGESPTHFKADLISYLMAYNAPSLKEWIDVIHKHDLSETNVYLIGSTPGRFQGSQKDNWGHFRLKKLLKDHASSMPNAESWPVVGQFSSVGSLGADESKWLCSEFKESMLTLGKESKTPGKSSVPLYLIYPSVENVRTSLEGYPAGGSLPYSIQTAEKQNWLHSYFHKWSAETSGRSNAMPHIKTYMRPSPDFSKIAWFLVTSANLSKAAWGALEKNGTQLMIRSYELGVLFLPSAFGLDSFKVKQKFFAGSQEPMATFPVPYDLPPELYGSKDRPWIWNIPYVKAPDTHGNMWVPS
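Here, a 5' biotin and 3' phosphotyrosine-FITC DNA oligonucleotide reports Tdp1 activity: intact substrate bridges AlphaScreen beads, while cleavage leaves a 3' phosphate and drops signal. All incubations at room temperature.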
TDP1 cell CPT: qHTS for Inhibitors of human tyrosyl-DNA phosphodiesterase 1 (TDP1): qHTS in cells in presence of CPT. actives 12% (n = 420,000). chicken DT40 Tdp1-/-;hTDP1 cells + 20 nM CPT, ATP luminescence, 48 h. Potency, µM (top dose mostly 46.2 µM), for the others: at the highest dose activity change, negative = growth inhibition, usual class: inhibitors. AID 686979, 2013; note: potency is the fitted concentration of half-maximal effect; nearly all actives have a fitted effect of over 55% in size
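Chicken DT40 Tdp1-/- cells complemented with human TDP1, 400 cells/well, exposed to compounds plus 20 nM camptothecin for at least 48 h at 37 C; viability read as ATP content by CellTiter-Glo luminescence.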
* = called active by the depositor; ? = inconclusive; · = no result given; ! = not active in a repeat; [ ] = dose if it differs, or a comment. Shown are actives, neighbours in structure and some others; about 18% of the full set was active somewhere. Unless noted, calls come from the whole dose curve; as a rule, active = well fitted curve in the direction sought with a large enough effect; inconclusive = small, poorly fitted or top-dose-only effect, or another doubt; inactive = no such curve, though single readings can be large; an effect the other way counts as inactive or inconclusive. % is set by controls: 0 for no effect and ±100 for the full control effect.

SMILES	IL1B secr inh	Six1-Eya2 inh	CtBP-E1A inh	DT40 TDP1 no CPT	TDP1 inh	TDP1 cell CPT
O=C1NCCOC(=O)[C@H](Cc2ccc(F)cc2)CC/C=C/C[C@@H]1CC(=O)N(CCO)Cc1ccccc1	29.1	8.3	2.2	?	1.3%	16.4µM*
CCCCn1nnnc1C(CCSC)N1CCC(n2c(=O)[nH]c3ccccc32)CC1 (centres undefined)	-3.9	0.4	-10.1	9.2µM*	·	11.6µM*
COc1ccc(NC(=O)CN2C3CCC2CC(O)(c2cccnc2)C3)cc1OC (centres undefined)	-19.0	0.7	5.4	-17.0%	0.0%	-10.9%
CC(C)=CC1C(C(=O)OCc2cccc(Oc3ccccc3)c2)C1(C)C (centres undefined)	·	·	·	-3.9%	·	-10.4%
CC(C)(C)C(=O)N1Cc2cc(N3CCOCC3)ccc2-n2nncc2C1	-13.5	7.5	1.5	-16.3%	·	?
CCCCCCCCCCCCOCCOCCOCCOCCOCCOCCOCCOCCOCCO	·	·	·	6.68µM*	8.2%	6.68µM*
COC(=O)C1=C(c2c(C)noc2C)C[C@@H]2CC[C@H]1N2C(=O)NCc1ccc(F)cc1	-0.2	-5.4	3.2	-20.8%	0.6%	-4.2%
CCCc1nc2ccccc2c(=O)n1-c1ccccc1OC	5.0	-1.3	3.4	20.6µM*	2.1%	?
C=CC1CN2CCC1CC2[C@@H](OC(=O)c1ccc(OC)cc1)c1ccnc2ccccc12 (some centres undefined)	?	-3.9	-16.8	?	5.3%	?
COc1ccccc1-n1c(-c2ccoc2)nc2ccccc2c1=O	5.1	0.8	-2.1	18.4µM*	1.2%	11.6µM*
O=C1OCCN1P(=O)(c1ccccc1)c1ccccc1	-3.2	2.0	1.2	-18.9%	7.7%	1.6%
O=C1CN=C(c2ccccc2Cl)c2cc(Br)ccc2N1	33.2	58.6	7.9	?	·	15.0%
Cc1nc2cc(F)ccc2n1C1CCN(Cc2nnnn2CCc2ccccc2)CC1	?	4.3	6.0	?	9.5%	16.4µM*
CCCOP(=O)(c1ccc(N(C)C)cc1)C(O)c1ccc(Cl)cc1Cl (centres undefined)	-79.1*	-3.2	-7.9	25.9µM*	·	25.9µM*
C=C/C(=C/C(=O)C[C@H](C)C[C@@H](C)CC[C@H](O)[C@H](C)C(=O)C[C@@H](O)[C@H](C)[C@@H](C)OC(=O)C[C@@H](O)C1=C(C)C(=O)OC1=O)CC	·	·	·	·	-9.2%[21 µM]	·
CC1=C2C3OC(=O)C(C)C3CC[C@@]2(C)C=CC1=O (some centres undefined)	10.6	-0.4	0.0	4.4%	14.1µM*!	6.9%
Cc1sc2ncnc(N3CCC(C(=O)Nc4ccc(C#N)c(Cl)c4)CC3)c2c1C	11.9	-15.3	-1.5	?	1.8%	18.4µM*
CC(C)Oc1ccc(C(=O)Nc2ccc3c(c2)CCCN3C(=O)c2cccs2)cc1	·	·	·	6.51µM*	1.2%	11.6µM*
CCOc1ccc2nc(NC(=O)c3cccn(Cc4ccccc4C)c3=O)sc2c1	·	·	·	1.7%	8.8%	1.7%
C#CCN1C(=O)S/C(=C\c2ccc(N3CCOCC3)cc2C)C1=O	0.0	7.6	2.1	7.31µM*	2.4%	?
CS(=O)(=O)OCC(O)C(O)COS(C)(=O)=O (centres undefined)	·	·	·	10.6µM*	·	13.3µM*
O=[N+]([O-])c1ccc2nc(N3CCNCC3)ccc2c1	-52.9*	-11.2	-17.9	20.6µM*	11.8%[56.1 µM]	?
CN(Cc1cccc(-c2cccnc2)c1)C(=O)Oc1ccc([N+](=O)[O-])cc1	-24.9	-7.2	-4.5	?	·	18.4µM*
